Assay results from the supplement of paper PMC3334620.
Over roughly 33,000 sequences, “E-score (-0.5 to 0.5)” has its median near -0.041; the highest 2% begin near 0.37. Only a selection was taken, and the highest values are over-represented in it overall.

Target: T1, Ecm22 (UniProt Q05958)
T1 sequence: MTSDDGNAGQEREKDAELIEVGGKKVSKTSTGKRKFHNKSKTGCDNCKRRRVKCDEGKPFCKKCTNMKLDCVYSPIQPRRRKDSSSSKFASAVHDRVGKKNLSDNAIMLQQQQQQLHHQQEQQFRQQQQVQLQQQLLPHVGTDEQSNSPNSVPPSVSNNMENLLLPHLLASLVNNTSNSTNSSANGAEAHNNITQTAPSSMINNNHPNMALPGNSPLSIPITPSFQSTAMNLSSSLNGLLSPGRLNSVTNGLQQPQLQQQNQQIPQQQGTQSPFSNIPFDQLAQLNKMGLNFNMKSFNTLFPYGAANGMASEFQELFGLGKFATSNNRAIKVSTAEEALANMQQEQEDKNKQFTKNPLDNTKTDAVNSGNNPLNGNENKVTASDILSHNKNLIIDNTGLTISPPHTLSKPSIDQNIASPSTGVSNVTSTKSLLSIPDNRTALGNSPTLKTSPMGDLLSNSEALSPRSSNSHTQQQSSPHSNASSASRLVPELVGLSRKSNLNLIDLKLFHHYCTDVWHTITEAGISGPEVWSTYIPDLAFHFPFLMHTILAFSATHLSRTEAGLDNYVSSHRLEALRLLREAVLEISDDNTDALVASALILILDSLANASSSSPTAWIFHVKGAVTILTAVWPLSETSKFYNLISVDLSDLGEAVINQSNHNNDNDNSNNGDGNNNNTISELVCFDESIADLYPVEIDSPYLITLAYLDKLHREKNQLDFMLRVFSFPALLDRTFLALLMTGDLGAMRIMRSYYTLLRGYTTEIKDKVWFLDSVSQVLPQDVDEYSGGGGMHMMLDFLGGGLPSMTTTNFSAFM
Assay: PBM E-score (8-mer binding enrichment) (E-score (-0.5 to 0.5)); higher = stronger / more preferred TF binding
Conditions: protein concentration: 200 nM; construct: GST-full length
Method: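 Universal 'all 10-mer' protein binding microarrays (Agilent AMADID 015681) probed with GST-tagged S. cerevisiae TFs (full-length or DBD) made by in vitro transcription/translation (PURExpress), about 100-200 nM. Bound TF was detected with fluorescent anti-GST. Each ungapped 8-mer (which stands for itself and its reverse complement) is scored by the PBM enrichment score (E-score), a modified Wilcoxon-Mann-Whitney statistic from -0.5 to +0.5, computed with the Universal PBM Analysis Suite. Scale: above 0.35 generally sequence-specific binding.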

Sequence | PBM E-score
ACGAGTAG | 0.38
AGGAGCGA | 0.328
ACGAGCGT | 0.389
GTAAACTA | 0.188
AGCGTATG | 0.136
AAAAACGG | 0.13
TCCAGCGA | -0.115
AATCTGGA | -0.119
AACGATGA | 0.386
TGCGTACA | 0.283
CTCGTAGC | 0.449
AGGCAACT | -0.02
AAAAACAG | -0.0439
TTAATAAA | 0.169
ATCATCTC | 0.0439
TATCGCCA | -0.0963
ACGTATCA | 0.281
CGTCGTCA | 0.0778
CCGACGAG | 0.165
TCATACGA | 0.463
GAGAGCAC | -0.00667
CGGATACG | 0.386

Sequence | PBM E-score
TCTAGGAA | -0.0513
GCGAGGAC | 0.0393
CTCCGTAC | 0.386
AGTGGAGA | -0.128
ACCTACCG | -6e-05
TTAGGGAA | -0.0515
GCCTGAAA | -0.139
CTGAACGC | 0.023
CGGGTACA | 0.157
AAACGGCT | 0.259
AGACGGTG | -0.132
TACGGACA | 0.258
GAACTCCC | 0.178
ATGATACG | 0.377
CTGTCGTA | 0.453
AGGAACGG | 0.459
GACGTAAA | 0.154
AAAATCAC | -0.0192
AACCGGAG | -0.0216
GCAGTAAA | -0.0139
GAGTTGAA | 0.04
ATCGTTCG | 0.373

Sequence | PBM E-score
ACTATACT | 0.144
AAGCGAAT | 0.277
AACGATTC | 0.377
AGTCGAAC | 0.0504
CCGTTTAG | 0.433
ACGACCAA | 0.371
AGCGCACG | 0.097
CCGACGTC | 0.138
GTGTCGCA | 0.162
GCGAGAGC | 0.182
TCCAGGGA | -0.173
TAGAACCA | 0.00176
ACATCGTC | 0.0184
AGTCGTTA | 0.273
CCAGAGAA | 0.0432
ATATACAA | 0.0401
CCGTCGTC | 0.0655
GCTTCGCA | 0.193
ACCACCAT | -0.103
GTTCGTCA | 0.0919
ATAAGCCC | -0.136
AGTACCCC | -0.0697

Sequence | PBM E-score
ACACGACA | 0.233
CACGATGC | 0.136
AGGGTACC | -0.323
ACGTAAGA | 0.105
AATCGTAA | 0.333
CCAACTTA | -0.115
CACGAGTG | 0.106
ATTGTACA | -0.0596
CTGCAAAA | -0.0893
AACTGGGC | -0.0689
CGAAACGA | 0.424
CATCGTAA | 0.381
CCGAGCTC | 0.219
ACAGTAAC | 0.00997
AACGAGAG | 0.433
GAACGATA | 0.416
TAACGAGA | 0.369
GAAACGAA | 0.414
CGAAGCAG | 0.147
CGATCGTC | 0.104
CCTATGGA | -0.192
